Where “and” joins values, the source holds several entries; their conditions need not be identical. Equal values may be shown once. The campaign covered roughly 420,000 compounds. About 50,000 (12%) were called active. About 26% were inconclusive and are not listed. The list comes from a sample in which actives are over-represented; it also holds similar structures and randomly drawn compounds. Unmarked numbers belong to inactive results. Calls follow the shape of the dose curve; as a rule, active = well fitted inhibition curve with a large enough effect; inconclusive = small, poorly fitted or top-dose-only effect; inactive = flat fitted curve, though single readings scatter.
Experiment: qHTS for Inhibitors of human tyrosyl-DNA phosphodiesterase 1 (TDP1): qHTS in cells in presence of CPT; also: nearly all actives have a fitted effect of over 55% in size
Settings: chicken DT40 Tdp1-/-;hTDP1 cells + 20 nM CPT, ATP luminescence, 48 h; series mostly up to 46.2 µM; activity change, negative = growth inhibition: at the top concentration
Text: Human tyrosyl-DNA phosphodiesterase 1 (TDP1) is a novel repair gene, and we propose to use it as a new target for anticancer drug development. TDP1 is not an essential protein, but under treatment with topoisomerase I poison (camptothecin: CPT), TDP1 works as a critical factor for cell survival. To directly identify novel TDP1 inhibitors active in a cellular environment, we have knocked-out the Tdp1 gene in chicken DT40 cells (Tdp1-/-) and generated a complemented counterpart cells that contains a stable transfection of the human TDP1 gene (Tdp1-/-;hTDP1 cells). For the primary screen, Tdp1-/-;hTDP1 cells will be exposed to small molecules in the presence or absence of CPT, and their growth kinetics will be evaluated after 48 hours by measuring ATP activity. […] The hit compounds will then be evaluated in the presence or absence of CPT using Tdp1-/- cells. […] In tertiary assays, biochemical gel-based assays will be used to assess whether the hit compounds specifically target TDP1. To this end, we have screened this cell line against the MLSMR in two primary screens. In one screen we add CPT and in the other we screen in the absence of CPT; this AID represents the screen where CPT was present. NIH Chemical Genomics Center [NCGC] NIH Molecular Libraries Probe Centers Network [MLPCN] MLPCN Grant: MH095538 Assay Submitter (PI): Yves Pommier, NCI
DT40-hTDP1 cells with 20 nM Camptothecin (add 20 microL of 1 mM CPT stock in 1 L of cell culture medium) were dispensed at 400 cells/5microL/well in tissue culture treated 1536-well white wall/solid bottom assay plates (Greiner Bio-One North America, NC, U.S.A.) using a Multidrop Combi 8 channel dispenser (Thermo Fisher, Waltham, MA, USA). 23 nL compounds and controls were transferred using the pin tool (Kalypsys, San Diego, CA, USA) to the assay plates. The assay plates were then incubated at 37 masculineC for a minimum 48 hr. Three microL of Cell Titer Glo solution was added to the plates and incubated at RT in dark for 30 min. Luminescence was read using ViewLux (Perkin Elmer) with 1 sec exposure slow speed, high gain and 2x binning.
% is scaled to controls: 0 for no effect and ±100 for the full control effect; potency is read from the fitted curve at half-maximal effect.

Structure (SMILES)	activity change, negative = growth inhibition [%]	Potency
O=C(CN1CCN(c2cccc(Cl)c2)CC1)Nc1ccc(S(=O)(=O)N2CCOCC2)cc1	–	20.6 µM (active)
COc1ccc(CCNC(=O)NS(=O)(=O)c2ccc(C)cc2)cc1OC	1.74	–
Cc1noc(C)c1CSCC(=O)Nc1nc2ccc(Oc3ccccc3)cc2s1	-8.95	–
CCCCCn1c(=O)[nH]c2cc(C(=O)NCCCN3CCCCC3C)ccc2c1=O (stereo not given)	0.222	–
CCOc1ccc(NC(=O)c2ccc(NC(=O)CN3C(=O)C(=O)N(CC(C)C)C3=O)cc2)cc1	-28.5	–
CCCCC(=O)OC1=CN(Cc2ccccc2)S(=O)(=O)c2ccccc21	12.4	–
O=C(NCc1nnnn1-c1ccc(Cl)cc1)c1ccc([N+](=O)[O-])o1	–	18.4 µM (active)
Cc1ccc(C(=O)C[n+]2cc(-c3ccccc3)n3c2CCCCC3)cc1	–	5.62 µM (active) and 1.64 µM (active)
O=C(Cc1cccs1)Nc1cccc(-c2nc3ccccc3[nH]2)c1	-13.9	–
COc1ccc(NC(=O)CCCC(=O)c2ccccc2)cc1	5.35	–
O=C1COc2ccc(S(=O)(=O)NCCc3ccc(Cl)cc3)cc2N1	-22.5	–
O=C(c1ccc2c(c1)C(=O)N(c1ccc(Cl)cc1)C2=O)N1CCN(c2ccccn2)CC1	-5.02	–
Cc1cccc(NC(=O)CCn2c(=O)oc3ccccc32)c1	15.7	–
COc1cc(OC)nc(N/N=C(\c2ccccc2)c2ccncc2)n1	-0.201	–
Cc1ccc(Cl)cc1N(C)C(=O)C1CCCN(c2ncnc3onc(-c4ccc(F)cc4)c23)C1 (stereo not given)	–	7.31 µM (active)
COc1ccc(Cl)cc1NC(=O)c1sc2nc3c(cc2c1N)CN(C)CC3	–	23.1 µM (active)
COc1ccccc1-n1c(SCC(=O)Nc2cccc(C(=O)O)c2)nnc1-c1ccccc1O	-3.19	–
Cc1ccc2nc(CNC(=O)c3ccccc3)[nH]c2c1	9.98	–
O=S1(=O)CCO[C@H]2Cc3ccccc3[C@H]2N1Cc1ccccc1	-13.6	–
CCN1C(=NCc2ccc(OC)cc2)N[C@@H](CCc2ccccc2)[C@H](C(=O)NCc2ccc(OC)cc2)[C@H]1C	–	18.4 µM (active)
CC(NC(=O)c1ccccc1SCC(=O)N1CCCC1)c1ccccc1 (stereo not given)	-7.91	–
Cc1ccc(CNC(=O)Cn2cnc3c(NCc4ccccc4)ncnc32)o1	–	18.4 µM (active)
CO[C@]1(NC(=O)CSC(F)F)C(=O)N2C(C(=O)O)=C(CSc3nnnn3CCO)CO[C@H]21	1.05	–
CN(C)C(=S)N=c1ssc(=S)n1Cc1ccco1	–	1.64 µM (active)
Cc1ccc2c(c1)N(CC(=O)N1CCC(C)CC1)C(=O)c1cccnc1O2	1.35	–
Nc1ncnc2c1cnn2C1CC(O)C(CO)O1 (stereo not given)	14.9	–
O=C(COc1ccccc1)OCc1cc(=O)n2nc(-c3cccs3)sc2n1	-2.16	–
CCCn1nnnc1NCc1ccc(OC)cc1	-2.53	–

Structure (SMILES)	activity change, negative = growth inhibition [%]	Potency
COc1ccc(NC(=O)c2cccc3c2C(=O)N(CC2CCCO2)C3)cc1OC (stereo not given)	–	23.1 µM (active)
O=c1oc2ccccc2c(CNc2ccccc2)c1[N+](=O)[O-]	3.02	–
O=S(=O)(Nc1cccc(-c2ccc(N3CCOCC3)nn2)c1)c1ccc(Cl)c(Cl)c1	-3.47	–
Cc1cc2nnc(SCC(=O)N3CCN(c4ccccc4)CC3)n2c(N)n1	-13.6	–
CCCc1nc2ccccc2n1C(C)C(=O)NC(C)(C)C (stereo not given)	-17.6	–
NCCCNC(=S)NCCCN(Cc1ccc(Cl)cc1)c1ccc(Br)cn1	–	15.8 µM (active)
Cc1cc(Nc2ccc(N3CCOCC3)cc2)c2cccc(C)c2n1	-17.3	–
COc1cccc(CNC(=O)C2CCN(S(=O)(=O)c3ccc4c(ccn4C)c3)CC2)c1	-15.4	–
COc1ccc(Cn2nnc3c(=O)[nH]c(C4CCN(C(=O)c5ccccc5Cl)CC4)nc32)cc1	-23.2	–
Cc1nn(C)c(C)c1C(C)NC(=O)c1ccc(OC2CCN(Cc3ccccn3)CC2)cc1 (stereo not given)	-16.9	–
O=C(CC1SC(N2CCOCC2)=NC1=O)Nc1ccccc1F (stereo not given)	5.5	–
O=C(OCC(=O)N1CCOCC1)c1ccc(N2CCOCC2)c([N+](=O)[O-])c1	17.7	–
CNC(=S)N/N=C/c1ccc(OCc2ccccc2)c(Br)c1	–	9.2 µM (active)
Cc1cccc(OCC(=O)NC2CC(C)(C)NC(C)(C)C2)c1	8.74	–
O=S(=O)(c1ccc(F)cc1)N1CCN=C1SCc1cccc(F)c1	-27.5	–
CC(=O)OCC(C)n1c(=O)c2ccccc2n1C(C)=O (stereo not given)	-1.82	–
CC1(c2ccc(Cl)cc2)NC(=O)N(CC(=O)c2ccc3c(c2)OCO3)C1=O (stereo not given)	-26.1	–
CN(c1ccccc1)S(=O)(=O)c1ccc(Cl)c(C(=O)OCC(=O)NCc2ccco2)c1	-17.2	–
Cc1ccc(C(=O)c2ccc(N3CCN(C)CC3)c([N+](=O)[O-])c2)cc1	–	18.4 µM (active)
CC(=O)Nc1cccc(C(=O)Nc2nc(C)cs2)c1	-28.2	–
CCOCCCNC(=O)C(NC(=O)CNC(=O)c1ccccc1)c1ccc(OC)cc1 (stereo not given)	19.8	–
CC(C)(C)NC(=O)Cn1c(SCC(=O)Nc2nccs2)nc2ccccc21	-11.2	–
Cc1ccc(C(=O)NNC(=O)c2ccncc2)cc1S(=O)(=O)N1CCCCC1	-14.8	–
COC(=O)[C@]1(C)CCC[C@@]2(C)C3CC[C@]4(OC(C)=O)C[C@@]3(CCC21)CC4=NO (stereo not given in full)	–	16.4 µM (active)
O=C(O)c1cccc(NC(=S)N/N=C/c2c[nH]c3ccccc23)c1	10.2	–
CCC(C)N(C(=O)COC(=O)C1C(C(=O)OC)=C(C)NC(C)=C1C(=O)OC)C1CCS(=O)(=O)C1 (stereo not given)	0.101	–
Cc1ccccc1OCC(=O)Nc1ccc(S(=O)(=O)N2CCOCC2)cc1	-15.5	–
